Source: PubChem
Rows were chosen to be rich in hits. Some 3.1% of all compounds tested hit in one or more screens of this group.
Tau fibril ThT = blocks human tau fibril formation measured by thioflavin T; Potency, µM (highest dose often 57.4 µM), for the others: top-dose activity, negative = inhibition, most hits filed as inhibitors; recombinant tau K18 P301L, heparin-induced fibrillization, ThT fluorescence; AID 1460; P10636; hit rate 2.1% among 270,000; note: nearly all actives have a fitted effect of over 55% in size
Target sequence (P10636 561-689 P618L limits assumed): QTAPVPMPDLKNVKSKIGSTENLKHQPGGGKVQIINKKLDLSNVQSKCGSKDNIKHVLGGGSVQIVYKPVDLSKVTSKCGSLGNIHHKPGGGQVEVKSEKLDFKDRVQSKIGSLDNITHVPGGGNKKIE
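Aggregation was driven by heparin (20 uM final) acting on recombinant tau […] bearing P301L in 100 mM sodium acetate pH 7; fibrils were detected with Thioflavin T.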
TRb SRC2 PPI = disrupts binding of human TR beta to SRC2; P10828; TRbeta-SRC2 peptide binding, fluorescence polarization; receptor liganded with 1 µM T3; Potency, µM (top dose mostly 106 µM), without a hit: at the highest dose activity change, negative = inhibition, actives largely listed as inhibitors; hit rate 0.065% among 280,000;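 note: plate controls were bound peptide for no effect and peptide without receptor for full effect; nearly all actives have a fitted effect of over 50% in size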
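Polarization signal, normalized between peptide-alone and full complex controls, measured compound effects on T3-liganded human TRb LBD (0.6 uM) binding 20 nM Texas Red SRC2 peptide after 5 hr.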
Tau fluor counter = counter-screen for tau fibril formation inhibitors. tau K18 P301L (four-repeat tau fragment) Alexa594 fluorescence, heparin fibrillization. Potency, µM (titrated, usually from 57.7 µM), without a hit: at the top dose activity change, negative = decrease. hit rate 0.93% among 280,000; note: nearly all actives have a fitted effect of over 55% in size
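Human K18 P301L tau (15 uM unlabeled plus 0.24 uM Alexa 594-labeled, final) in 100 mM sodium acetate pH 7 was mixed with compound and 20 uM heparin and incubated 6 hr at 37 C.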
Tau FP inhib = blocks human tau fibril formation measured by polarization; P10636; K18 P301L tau heparin fibrillization, Alexa594 FP, 6 h; Potency, µM (doses to about 57.7 µM), for inactives: at the top dose activity, negative = inhibition, hits mostly inhibitors; hit rate 0.39% among 280,000; AID 1468; note: nearly all actives have a fitted effect of over 55% in size
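Human K18 P301L fragment (15 uM unlabeled plus 0.24 uM Alexa 594-labeled) in 100 mM sodium acetate pH 7 with compound, aggregation induced by 20 uM heparin for 6 hr at 37 C. ThT (30 uM) added for 1 hr, then Alexa 594 FP read.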
GoLoco inh red = RGS12 GoLoco-Gai1 interaction inhibition | P63096 | Gai1:RGS12 GoLoco peptide FP, rhodamine, 10 min | Potency, µM (highest dose often 61.6 µM), without a hit: top-dose activity, negative = inhibition, most hits filed as inhibitors | hit rate 0.44% among 230,000 | AID 880; active = well fitted inhibition curve with a large enough effect, not every such curve was filed as active; inactive = no such curve, though single readings can be large or run the other way; note: nearly all actives have a fitted effect of over 30% in size
Target sequence (P63096 whole entry, looked up): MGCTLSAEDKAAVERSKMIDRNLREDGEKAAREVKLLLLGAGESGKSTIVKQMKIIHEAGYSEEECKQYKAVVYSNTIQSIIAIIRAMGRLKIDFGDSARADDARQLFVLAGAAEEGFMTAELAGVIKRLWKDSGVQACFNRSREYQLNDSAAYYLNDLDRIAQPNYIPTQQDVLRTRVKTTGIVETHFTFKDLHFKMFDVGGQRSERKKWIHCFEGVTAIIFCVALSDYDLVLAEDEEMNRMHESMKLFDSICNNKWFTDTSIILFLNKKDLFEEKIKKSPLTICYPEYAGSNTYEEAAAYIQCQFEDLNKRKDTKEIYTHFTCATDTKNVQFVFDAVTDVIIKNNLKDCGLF
TR SRC2 fluor cs = Texas Red fluorescence interference in TRb-SRC2 counter-screen; Potency, µM (series often up to 106 µM), for the others: top-dose fluorescence change, negative = quenching; TRb/SRC2 Texas Red total fluorescence interference; hit rate 0.29% among 280,000; active = well fitted curve in either direction with a large enough effect; inconclusive = small, poorly fitted or top-dose-only effect
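Human TRb ligand-binding domain at 0.6 uM with 20 nM Texas Red SRC2 peptide in Tris buffer containing 1 uM T3 and 5% DMSO, incubated with compound 5 h at ambient temperature. Total fluorescence (555/632 nm) calculated as parallel + 2 × perpendicular.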
* hit, by the source's call; ? = inconclusive; / = no result given; [ ] = another dose, or the depositor's remark. Unless noted, calls come from the whole dose curve; as a rule, active = well fitted curve in the direction sought with a large enough effect; inconclusive = small, poorly fitted or top-dose-only effect, or another doubt; inactive = no such curve, though single readings can be large; an effect the other way counts as inactive or inconclusive. Unless noted, % is set by controls: 0 for no effect and ±100 for the full control effect; potency is the fitted concentration of half-maximal effect.

SMILES	Tau fibril ThT	TRb SRC2 PPI	Tau fluor counter	Tau FP inhib	GoLoco inh red	TR SRC2 fluor cs
Cc1ccccc1CSc1cn(CCNC(=O)c2cccs2)c2ccccc12	?	5.3%	7.94µM*[quencher]	-16.7%	/	?
CC1(C)Cc2ccccc2C2=NNC(=O)C2=N1	15.8µM*	-13.5%	-11.6%	?	12.7%	-1.4%
COc1cc(/C=N/NC(=O)c2ccc3nc[nH]c3c2)ccc1O	/	-2.2%	-18.8%	-3.0%	-3.5%	-1.9%
O=C(Nc1cccc(-c2csc(Nc3ccc(Cl)cc3)n2)c1)c1cccc(C(F)(F)F)c1	12.6µM*	-2.1%	7.94µM*[quencher]	-3.1%	0.5%	-2.5%
COc1ccc2c(c1)cc(CNc1ccc(OC)c(OC)c1)c(=O)n2CC(=O)Nc1ccccc1C	?	8.3%	?	7.7%	/	-1.1%
O=C(O)c1ccc(N/N=C/C(Br)=C/c2ccccc2)cc1	14.1µM*	-0.6%	?	7.5%	-11.1%	-5.1%
COc1ccc(/C=N/NC(=O)CSc2ccccc2)cc1OC	-12.6%	7.1%	-1.7%	-2.4%	0.2%	-4.1%
CC(=O)c1c(C)nc(-c2ccc(OCC(=O)Nc3ccc(F)cc3)cc2)n1O	-10.2%	-7.1%	-4.3%	-4.3%	-3.9%	-0.9%
CCOC(=O)c1sc2ncn(/N=C/c3cccnc3)c(=O)c2c1C	?	-17.9%	-6.3%	-5.1%	3.3%	1.4%
Cc1nc([N+](=O)[O-])nn1C12CC3CC(CC(Cl)(C3)C1)C2	-8.0%	-0.1%	-8.6%	0.1%	-6.8%	-0.2%
Cn1c(SCC(=O)c2ccc(F)cc2)nnc1-c1cnccn1	-5.9%	-26.9%	3.4%	-1.8%	/	0.5%
CCOC(=O)c1c(C)oc2c1C(=O)c1ccccc1C2=O	?	7.7%	-17.4%	-4.4%	8.4%	-4.1%
O=C1/C(=C/c2cccnc2)SC(=S)N1Nc1ccccc1	28.2µM*	-0.9%	?	?	-49.4%	-1.7%
CC(C)(C)OC(=O)NCc1ccc(NC(=O)c2nc[nH]c2C(=O)N[C@@H](Cc2ccccc2)C(=O)OC(C)(C)C)cc1	?	-3.3%	?	8.91µM*	10.9%	-3.5%
O=c1cc(O)c2sc(Nc3ccc(F)cc3)nc2[nH]1	28.2µM*	6.5%	?	?	112.5%	-7.2%
CCOC(=O)c1cnc2ccc(C)cc2c1Nc1ccc(N2CCOCC2)cc1	28.2µM*	-10.9%	?	?	-9.5%	-4.8%
COc1ccc(OC)c(-c2csc(NC(=O)CSc3ccc([N+](=O)[O-])cc3)n2)c1	?	-2.3%	11.2µM*[quencher]	-3.8%	7.9%	-3.9%
CCNc1ccccc(-c2ccc3ccccc3n2)c1=O	?	-1.0%	-7.8%	7.8%	-4.3%	-3.1%
O=C1OC2(c3ccccc31)c1cc(I)c(O)c(I)c1Oc1c2cc(I)c(O)c1I	/	?	/	/	/	39.8µM*[fluorescent]
Cc1ccc(CCCOC(=O)CN2CCCCC2)cc1	-7.4%	1.5%	-5.2%	2.0%	10.6%	0.3%
Oc1ccc2ccccc2c1N=Nc1ccccn1	5.01µM*	4.3%	?	3.8%	30.5%	-13.6%
O=S(=O)(O)c1ccc(N=Nc2cc(S(=O)(=O)O)c3ccccc3c2O)c2ccccc12	/	?	/	/	/	100µM*[fluorescent]
CNc1ccc(Br)cc(C(=O)/C=C/c2cccc(OC)c2)c1=O	11.2µM*	0.7%	?	-16.0%	52.4%	-10.3%
CCN(CC)S(=O)(=O)c1cc(C(=O)Nc2cccnc2)ccc1Cl	-0.5%	5.3%	1.2%	10.5%	-12.3%	0.0%
Cc1ccc(CNC(=O)C2CCN(C(=O)N3CC(C)Oc4ccc(Cl)cc43)CC2)cc1 (stereo not drawn)	?	2.0%	?	-14.8%	/	5.0%
Oc1ccc(NC(=S)N=Nc2c(O)[nH]c3ccccc23)cc1	14.1µM*	-1.4%	?	4.0%	7.6%	-6.3%
